VACV E9 pol inh: inhibitors of vaccinia virus processive DNA synthesis (E9 polymerase); in vitro processive DNA synthesis, absorbance read-out; hits give low values; 46,000 tested, 0.94% active; normalized absorbance, % (concentration not given with the values); AID 493162; in the data active means normalized absorbance mostly below about 85%, no sharp cut-off; inactive means mostly above about 86%
Numbers without * were called inactive; ! = not active in a repeat. The entries come from a sample that favours hits as a whole.

SMILES | VACV E9 pol inh
O=C(O)c1ccc(/C=N/N2C(=O)c3cccc4cccc(c34)C2=O)cc1 | 102
Clc1ccc2oc(-c3cccnc3)nc2c1 | 100
CCOC(=O)c1sc(N2C(=O)C(=O)/C(=C(/O)c3ccc(OC)c(C)c3)C2c2ccccc2)nc1C (stereo not drawn) | 69*
O=C(O)c1c2ccccc2cc2ccccc12 | 100
CCN(CC)CC(O)Cn1c2ccccc2c2ccccc21 (stereo not drawn) (tested in a mixture with another compound) | 76*
CC(=O)O[C@@H]1[C@H]2OC(C)(C)O[C@H]2O[C@@H]1C(O)CO (stereo partly drawn) | 106
COc1ccc(C(=O)CSc2nc3ccccc3s2)cc1 | 90
COC(CNC(=O)c1ccc2c(c1)N(Cc1ccc(Cl)cc1)CCS2)OC | 94
O=C(O)c1ccccc1NS(=O)(=O)/C=C/c1ccccc1 | 95
CC(C)(C)c1csc(=Nc2ccc(F)cc2F)o1 | 93
COc1cccc(-c2coc3cc4oc(=O)cc(C)c4cc23)c1 | 81
O=C(CCCCl)NCc1cccnc1 | 113
COc1ccc(N=Cc2cn(-c3ccc(OC)cc3)cc2C=Nc2ccc(OC)cc2)cc1 | 68
CC(=Nc1c2c(nc3ccccc13)N(C)CC2)N(C)C | 100
CCOc1ccc(Cl)cc1S(=O)(=O)N1CC(C)OC(C)C1 (stereo not drawn) | 102
COc1ccc2c(c1)oc(=O)c1ccccc12 | 92
O=C(CN1C(=O)/C(=C\C=C\c2ccccc2)SC1=S)Nc1ccc(F)cc1 | 98
CCCC(C(=O)O)N1C(=O)/C(=C/c2ccc(C)cc2)SC1=S (stereo not drawn) | 96
c1ccc(-c2csc3nc4ccccc4n23)cc1 | 86
N#Cc1ccc(C23CC4CC(CC(C4)C2)C3)nc1SCCN1CCCCC1 | 99
COC(=O)CCC(=O)c1cc(C(C)(C)C)sc1C(C)(C)C | 100
CCOc1ccc2nc(NC(=O)C(CC)CC)sc2c1 | 98
O=C1CSC(=S)N1/N=C/c1cccnc1 | 102
COc1ccc2c(OC)ccc3c2c1C=CC3=O | 56*
O=C(Nc1cccc(Cl)c1)C1=CC(=O)N2CCCN=C2S1 | 105
SMILES | VACV E9 pol inh
CCOC(=O)Cn1c(=N)n(Cc2ccc(Cl)c(Cl)c2)c2ccccc21 | 100
CCC(=O)N1c2ccccc2NC2=C(C(=O)CC(C)(C)C2)C1CC1CC=C(C)C1(C)C (stereo not drawn) | 102
Brc1ccc(-c2noc(-c3ccc(Br)cc3)n2)cc1 | 106
CCCCC(CC)CN1CC(O)=C(c2nc3ccccc3s2)C1=N (stereo not drawn) | 92
O=C1CC(c2cccc(O)c2)Nc2ccc3ccccc3c21 (stereo not drawn) | 62*
O=C(Nc1cc(Cl)cc(Cl)c1)N1CCN(C2c3ccccc3-c3ccccc32)CC1 | 113
CCOC(=O)CCc1ccc(OCc2c(C)c(C)c(C)c(C)c2C)cc1 | 96
CC1=CC(C)(C)NC(=O)N1c1ccccc1 | 102
CCOc1cc(/C=C2\SC(=S)NC2=O)cc(Cl)c1OC(=O)c1ccc(OC)cc1 | 100
COc1ccc2c(c1)cc1n2CCN=C1N | 90
C=CCNc1nn(-c2nc3ccccc3s2)c2c1CCCC2 | 97
O=C(CNC(=S)N(Cc1ccccc1)Cc1cccs1)NC1CCCCC1 | 77*
O=C(O)c1ccc(C2Nc3ccccc3C3C=CCC32)cc1 (stereo not drawn) | 10*
Cc1ccc2cc3cc(C(=O)NCCN4CCN(c5cccc(Cl)c5)CC4)sc3nc2c1 | 104
COC(=O)Nc1nccs1 | 97
CC1(C)Cc2ccccc2C(c2sc3nc4c(cc3c2N)CCCCC4)=N1 | 100
C=CCn1c(=NC(=O)/C=C/c2ccccc2)sc2cc(NC(C)=O)ccc21 | 91
Clc1ccc(-c2csc3[n+]2CCS3)cc1 | 102
O=S(=O)(NC(=NCCc1ccccn1)Nc1cccc(Cl)c1)c1ccccc1 | 109
O=C(O)CCCC(=O)N1CCN(C2c3ccccc3-c3ccccc32)CC1 | 86
COC(CN(C)C(=O)c1cc2c(C)nc3ccccc3c2o1)OC | 96
NNc1nc2cc3c(cc2s1)OCO3 | 50*
CC(=O)N(c1ccccc1)c1cccc(C(F)(F)F)c1 | 96
Cc1cc(=O)[nH]c(/N=C(\N)Nc2ccccc2)n1 | 100
Cc1ccccc1C(=O)OCC(=O)Nc1cccc(C#N)c1 | 101
SMILES | VACV E9 pol inh
NNc1nc2cc3c(cc2s1)OCCO3 | 52*
O=C(Nc1c(-c2cccs2)nc2ccccn12)c1cccc(C(F)(F)F)c1 | 90
N#CC1(C#N)[C@@H]2c3ccccc3C=CN2[C@@H](C(N)=O)[C@@H]1c1ccc(F)cc1 | 100
CCn1c2ccccc2c2cc(/C=N/n3cnnc3)ccc21 | 61*
CCN(CC)S(=O)(=O)c1ccc(-c2nc3ccccc3s2)cc1 | 99
O=C(CCCCl)Nc1ccccc1N1CCOCC1 | 105
Cc1ccc(N)c(C(O)(C(F)(F)F)C(F)(F)F)c1 | 102
CC1(C)C2CCC1(C)C(NC(=O)CC[N+](C)(C)Cc1ccccc1)C2 (stereo not drawn) | 100
O=C(O)c1cccc(-c2ccc(/C=c3/sc4nc5ccccc5n4c3=O)o2)c1 | 100
O=C(O)c1ccc2c(c1)N(Cc1ccc(F)cc1)C(=O)/C(=C\c1ccccc1)S2 | 57*
C=CCn1c(CCCNC(=O)c2cccs2)nc2ccccc21 | 91
N#Cc1cc(C#N)c(SCC(=O)NC2CCCCC2)nc1N | 100
CC(=O)Nc1ccc(Cl)c(Cl)c1 | 99
Cc1nn(-c2ccccc2)c(OC(=O)c2cccs2)c1Sc1ccccc1 | 101
CS(=O)(=O)c1ncc(Cl)c(C(=O)Nc2sc3c(c2C(=O)NCC2CCCO2)CCC3)n1 (stereo not drawn) | 95
O=C(O)COc1ccc2c(c1)oc(=O)c1ccccc12 | 90*
BrCc1ccc(-c2noc(-c3ccncc3)n2)cc1 | 21*
COC(=O)c1ccc(CSc2nc3ccncc3[nH]2)cc1 | 95
Cc1cc(NC(=O)COC(=O)c2ccccn2)ccc1Cl | 100
COc1ccc(-c2ccnc(SCC(=O)c3ccc(Cl)cc3)n2)cc1 | 99
COc1ccc(-n2nc(C#N)c(N)c(C#N)c2=N)cc1 | 99
CC(=O)OCC1=C(C(=O)O)N2C(=O)[C@@H](NC(=O)CCCC(N)C(=O)O)C2SC1 (stereo partly drawn) | 88
Cc1c(C=Nc2ccc(N3CCOCC3)cc2)c2ccccc2n1C | 100
CCOc1cc(/C=C2/SC(=Nc3ccccc3F)NC2=O)ccc1O | 68
Cc1cc(Cl)ccc1NS(=O)(=O)c1ccc2c(c1)[C@H]1C=CC[C@H]1[C@@H](c1ccccc1)N2 | 101
SMILES | VACV E9 pol inh
Cc1ccc(NCC(O)Cn2c3ccccc3c3ccccc32)cc1 (stereo not drawn) | 100
Cc1ccc(C)n1C(CC(=O)O)C1CCCCC1 (stereo not drawn) | 70*
O=C(O)COc1ccc2c(-c3ccccc3)cc(=O)oc2c1 | 102
NC(N)=NC(=O)c1nc(Cl)c(N)nc1N | 63*!
O=C(CSC1=NCCc2ccccc21)c1ccc(-c2ccccc2)cc1 | 69*
Cc1cc2cc(CNC(=O)CC(C)C)ccc2[nH]1 | 97
CCN1C(=O)S/C(=C\c2cccc(Cl)c2)C1=O | 90
COc1ccc(C2C(C(=O)Nc3cc(C)c(Cl)cc3OC)c3ccccc3C(=O)N2C)cc1 (stereo not drawn) | 102
O=C(O)c1ccc2[nH]c3c(c2c1)CSCC3 | 89
CC(=O)Nc1ccc(N=Cc2ccc(OC(=O)c3ccccc3Br)cc2O)cc1 | 82*
O=S(=O)(NCc1ccc2[nH]c3c(c2c1)CCCC3)c1ccccc1 | 101
